Experimental data published in PubChem BioAssay (NCI).
This is part of a sample that, as a whole, favours compounds with a hit. Of some 83,000 tested, about 20% had one in any assay.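 In brief: 96-well plates, 48 h treatment, single concentration, percent growth endpoint.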 The source made the active and inactive calls. How the source made its calls: active means growth percent below 10; inactive means the rest.

What was measured:
Assay in all cases: NCI-60 one-dose screen, 48 h (100 = growth as untreated, 0 = no growth, -100 = all killed)
Conditions in all cases: 10 µM unless noted
[1] = test system: T-47D breast
[2] = test system: BT-549 breast
[3] = test system: MDA-MB-435 melanoma
[4] = test system: SW-620 colon
[5] = test system: MCF7 breast
[6] = test system: HCT-116 colon
[7] = test system: HCC-2998 colon
[8] = test system: KM12 colon

Measured: growth

O=S(=O)(NCCCNc1cc(-c2cn(-c3ccccc3)nc2-c2cccc(O)c2)ccn1)c1cccc2ccccc12
active: [7] -71%
inactive: [1] 33.1% | [2] 37.1% | [3] 32.8% | [4] 22.5% | [5] 15.8% | [6] 28.1% | [8] 25.5%

CC1CCN(C(=O)CSc2nc3sc4c(c3c(=O)[nH]2)CCCC4)CC1
inactive: [1] 102% | [2] 95.2% | [3] 95.6% | [4] 108% | [5] 109% | [6] 112% | [7] 120% | [8] 120%

CC1=NN2C(=NC3=C(CCC/C3=C\c3ccc(Cl)cc3)C2c2ccc(Cl)cc2)S1 (centres undefined)
inactive: [1] 89.1% | [2] 97.9% | [3] 45.8% | [4] 97.3% | [5] 24.2% | [7] 80.6% | [8] 77.2%
active: [6] -37.2%

COc1ccc(C2NC3=C(CCCC3)C(C#N)(C#N)C2(C#N)C#N)cc1 (centres undefined)
inactive: [1] 49.2% | [2] 92.9% | [3] 103% | [4] 48.2% | [5] 49.9% | [6] 78.7% | [7] 102% | [8] 103%

Cc1sc2nc(CSc3nnc(-c4ccco4)o3)[nH]c(=O)c2c1C
inactive: [1] 95.4% | [2] 102% | [3] 105% | [4] 101% | [5] 104% | [6] 115% | [7] 124% | [8] 118%

CCN(Cc1ccc(CN(CC)C(=O)C(Br)Br)cc1)C(=O)C(Br)Br
active: [6] -21% | [8] 4.49%
inactive: [1] 27.9% | [2] 36% | [3] 22.3% | [4] 21.6% | [5] 24.4% | [7] 18.8%

COc1cc(C2CC(c3c(C)[n+]([O-])c4ccccc4[n+]3[O-])=NN2)cc(OC)c1OC (centres undefined)
inactive: [1] 95.4% | [2] 104% | [3] 95.6% | [4] 101% | [5] 91.8% | [6] 104% | [7] 76.1% | [8] 104%

COc1ccc(/C=C/C(=O)c2ccc(NC(=O)CN3CCN(c4cc5c(cc4F)c(=O)c(C(=O)O)cn5C4CC4)CC3)cc2)cc1
inactive: [1] 98.7% | [2] 92.6% | [3] 98.6% | [4] 113% | [5] 91.9% | [6] 25.1% | [7] 100% | [8] 106%

COc1ccc(-n2cnc3c(sc4ncc(Cl)cc43)c2=O)cc1
inactive: [1] 86.1% | [2] 94.9% | [3] 77.4% | [4] 98.3% | [5] 101% | [6] 54.5% | [7] 116% | [8] 55.1%

Cc1cccc(NC(=O)c2sc3nc4c(cc3c2N)CCC4)c1C
active: [3] -26.9%
inactive: [1] 64% | [2] 61.7% | [4] 28.6% | [5] 13% | [6] 19.7% | [7] 33.1% | [8] 12.2%

N#Cc1c(NC(=O)c2ccc([N+](=O)[O-])o2)[n+]([O-])c2cc(F)c(F)cc2[n+]1[O-]
inactive: [1] 118% | [2] 203% | [3] 109% | [4] 128% | [5] 96.5% | [6] 104% | [7] 106% | [8] 98.9%

CCCOC(=O)C1(O)CCCC1
inactive: [1] 97.2% | [2] 113% | [3] 101% | [4] 104% | [5] 97.9% | [6] 97.3% | [7] 108% | [8] 116%

COc1ccc(Cn2c(SC)nc(=O)n(Cc3ccc(Cl)cc3)c2=O)cc1
inactive: [1] 81.8% | [2] 97% | [3] 111% | [4] 103% | [5] 92% | [6] 93.9% | [7] 103% | [8] 97.5%

CCOC(=O)CC/C(C)=N\Nc1ccc([N+](=O)[O-])cc1
inactive: [1] 41.8% | [2] 82.4% | [3] 28.4% | [4] 57.2% | [5] 79.9% | [6] 48.7% | [7] 60.4% | [8] 22.2%

COc1cc(NCCN=C(N)NC(N)=NC(C)C)c2ncccc2c1
inactive: [2] 52.4% | [3] 103% | [4] 88.4% | [6] 28.1% | [7] 82.9% | [8] 29.9%
active: [1] -5.22% | [5] -55.7%

NS(=O)(=O)c1ccc(CN2C(=O)c3cccc4cccc(c34)C2=O)cc1
inactive: [1] 78.1% | [2] 96.2% | [3] 114% | [4] 104% | [5] 93.9% | [6] 92.7% | [7] 107% | [8] 99.1%

COc1ccc(/C=C2\C(=O)N(C(=O)c3csc(NC(C)=O)n3)N=C2C)cc1
inactive: [1] 99.2% | [2] 95.9% | [3] 106% | [4] 106% | [5] 88.4% | [6] 98.2% | [7] 103% | [8] 102%

CC(C)(C)c1ccc(S(=O)(=O)Oc2ccc3c4c(c(=O)oc3c2)CCCCC4)cc1
inactive: [1] 45.9% | [2] 46.6% | [3] 11.9% | [4] 55.2% | [5] 32.3% | [6] 36.6% | [7] 74.5% | [8] 55.1%

Cc1ccc2nc(SCn3nnc4ccccc4c3=O)[nH]c2c1
inactive: [1] 97% | [2] 105% | [3] 101% | [4] 90.6% | [5] 87.2% | [6] 97.1% | [7] 95.5% | [8] 161%

C=CCOc1cccc(/C=C/C(=O)c2sc(Nc3cccnc3)nc2C)c1
inactive: [1] 61.3% | [2] 44% | [3] 22.5% | [4] 15.5% | [5] 19.1% | [6] 20.3% | [7] 86.5% | [8] 24%

COc1ccc(-c2nnc(COc3ccc(NC(=O)Nc4ccc(Cl)c(C(F)(F)F)c4)cc3F)o2)cc1
active: [1] 9.17% | [2] -2.18% | [3] 4.03% | [4] 9.95% | [5] 2.31% | [6] 4.43% | [8] 4.64%
inactive: [7] 13.8%

O=C1OC(c2ccccc2)=N/C1=C\c1ccc([N+](=O)[O-])cc1
inactive: [1] 106% | [2] 101% | [3] 106% | [4] 92.4% | [5] 103% | [6] 97.8% | [7] 108% | [8] 94.5%

O=P([O-])(O)OP(=O)([O-])O.[NH-][C@H]1CCCC[C@@H]1[NH-].[OH-].[OH-].[Pt+4]
inactive: [1] 114% | [2] 117% | [3] 99.3% | [4] 105% | [5] 96.7% | [6] 101% | [7] 98.8% | [8] 104%

NC(=O)c1c(NC(=O)c2ccc3c(c2)OCO3)sc2c1CCC(=O)C2
active: [1] -39.7% | [2] -6.08% | [3] 2.97% | [4] -10.8% | [5] -7.93% | [6] -56.3% | [8] -20.6%
inactive: [7] 12.5%

O=C(O)c1ccc(-n2cc(CNc3ccc(C(F)(F)F)cc3)c(-c3ccccc3)n2)cc1
inactive: [1] 79.2% | [2] 99.1% | [3] 90.8% | [4] 98.2% | [5] 81.8% | [6] 101% | [7] 108% | [8] 84.7%

CCCCCC(=O)OCc1ccccc1
inactive: [1] 95.2% | [2] 84.5% | [3] 96.3% | [4] 98.1% | [5] 97.4% | [6] 93.8% | [7] 96.9% | [8] 98.1%

CCCCCCCCCCCCCCCCC(Br)C(=O)O (centres undefined)
inactive: [1] 86.7% | [2] 122% | [3] 98.4% | [4] 116% | [5] 92.9% | [6] 105% | [7] 102% | [8] 111%

CCSc1nnc(Nc2ccc(C(C)C)cc2)s1
inactive: [1] 78.7% | [2] 103% | [3] 86.7% | [4] 84.1% | [5] 95.2% | [6] 72.3% | [7] 92.7% | [8] 83.9%

Cc1ccc(C2=NN(c3ccc(S(=O)(=O)NC(=O)NCc4ccccc4)cc3)C(c3ccc(N(C)C)cc3)C2)c(C)c1 (centres undefined)
inactive: [1] 47.3% | [2] 40.9% | [4] 59.5% | [5] 28.9% | [6] 39.7% | [7] 27.7% | [8] 34.5%
active: [3] 1%

c1ccc2c(c1)Oc1ccccc1C2C1c2ccccc2Oc2ccccc21
inactive: [1] 81.4% | [2] 106% | [3] 99.4% | [4] 97.7% | [5] 95.4% | [6] 84.2% | [7] 99.9% | [8] 95.2%

CCCC(C(=O)OCC)C(C)OC(=O)OCC (centres undefined)
inactive: [1] 86.6% | [2] 115% | [3] 101% | [4] 113% | [5] 101% | [6] 103% | [7] 103% | [8] 101%

Cc1oc2ncnc(Nc3ccccc3)c2c1C(=O)NCCO
inactive: [1] 99.4% | [2] 90.1% | [3] 102% | [4] 95.1% | [5] 98.6% | [6] 99.3% | [7] 103% | [8] 95.2%

O=C(Nc1cc(C(F)(F)F)cc(C(F)(F)F)c1)Nc1ccc(OCc2nnc(-c3ccc(Cl)cc3)o2)c(F)c1
active: [3] 9.18% | [5] 6.03% | [6] 7.81%
inactive: [1] 13.2% | [2] 22.8% | [4] 22.8% | [7] 20.3% | [8] 13.7%
